According to publication PMC5540273 (PLoS ONE, 2017):

The compounds below were run on T1, ERK3. Conditions: concentration: 1 μM, replicates: in singlicate; n = 1.
T1 construct: gene MAPK6
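Note: KINOMEscan kinase panel screen.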

Row | Structure (SMILES) | %Inh [%]
1 | Cn1cc(-c2[nH]c3cc(NC(=O)[C@H](N)C4CCCCC4)cc4c3c2C=NNC4=O)cn1 | 0
2 | O=C(Nc1ccccc1F)NC1CCN(c2ccnc(Nc3ccc(F)cc3)n2)CC1 [GSK1379800] | 20
3 | Cc1ccc(F)c(C(=O)Nc2cccc(-c3nn4ccccc4c3-c3ccnc(Nc4cccc(F)c4)n3)c2)c1F [GSK361061] | 16
4 | O=C(O)C(F)(F)F.O=C(O)C(F)(F)F.O=c1[nH]ccc2nc(N[C@@H]3CCCNC3)nc(Nc3ccc(S(=O)(=O)N4CCOCC4)cc3)c12 [GSK2177277] | 100
5 | CN1CCN(CCCNc2nccc(-c3c(-c4ccc(F)cc4)nn4cc(C(F)(F)F)ccc34)n2)CC1 [GW621581] | 0
6 | CSc1cccc2c(-c3ccncn3)c(-c3ccc(F)cc3)nn12 [GW514786] | 0
7 | O=C(Nc1cccc(-c2nn3ccccc3c2-c2ccnc(Nc3cccc(C(F)(F)F)c3)n2)c1)c1c(F)cccc1F [GSK292658] | 0
8 | COc1ccc(Nc2nccc(N3CCC(NC(=O)Nc4cccc(OC)c4)C3)n2)cc1 (stereo not shown) [GSK1379742] | 9
9 | Cc1cccc(NC(=O)Nc2ccc(Oc3ncnc4ccn(C)c34)cc2)c1 | 0
10 | O=C(NC1CCN(c2ccnc(Nc3ccc(F)cc3)n2)C1)c1cc2ccccc2s1 (stereo not shown) [GSK1379716] | 1
11 | O=c1[nH]cc(-c2ccc(N3CCOCC3)cc2)c2sc(-c3cn[nH]c3)cc12 [GSK2276055] | 0
12 | Nc1ncc(-c2cccnc2)c2scc(-c3ccc4c(c3)CCN4C(=O)Cc3ccccc3)c12 [GSK683281] | 4
13 | O=C(Nc1cccc(Oc2ccc3nc(NC(=O)C4CC4)cn3n2)c1)c1ccccc1C(F)(F)F | 0
14 | Cl.Cl.NCC(NCc1ccc(-c2ccnc3[nH]ccc23)s1)c1ccccc1 (stereo not shown) [GSK1321565] | 2
15 | COc1ccc(CNC(=O)NC2CCN(c3ccnc(Nc4ccc(F)cc4)n3)CC2)cc1 [GSK1379788] | 0
16 | CCn1c(-c2nonc2N)nc2c(C#CC(C)(C)O)nc(OC[C@H](N)c3ccccc3)cc21 [GSK943949] | 0
17 | CN(c1ccc(NC(=O)Nc2cc(C(F)(F)F)ccc2F)cc1)c1ccnc(Nc2ccc(S(N)(=O)=O)cc2)n1 [GW809893] | 0
18 | O=C(Nc1n[nH]c2nc(-c3ccc(O)cc3)ccc12)C1CC1 [SB-710363] | 0
19 | O=C(Nc1cccc(-c2nn3ccccc3c2-c2ccnc(Nc3cccc(F)c3)n2)c1)c1c(F)ccc(F)c1Cl [GSK357952] | 0

Row | Structure (SMILES) | %Inh [%]
20 | Nc1ncnc2c1nc(-c1ccccc1)n2-c1ccccc1 [SKF-97293] | 0
21 | Cc1cccc(Nc2nc(N[C@H]3CCNC3)ncc2C(N)=O)c1.Cl [GSK2197149] | 65
22 | COc1cccc(C2=C(Nc3ccc(Cl)c(C(=O)O)c3)C(=O)NC2=O)c1 [SB-390769] | 0
23 | COc1cc(Nc2nccc(-c3c(-c4cccc(NC(=O)c5c(F)cccc5F)c4)nn4ccccc34)n2)cc(OC)c1OC [GSK323521] | 0
24 | CC(=O)Nc1nc2cnc(Nc3cc(NC(=O)c4cccc(C5(C#N)CC5)c4Cl)ccc3C)nc2s1 | 13
25 | c1ccc(Oc2ccc(Nc3ccnc4cc(-c5ccc(CNCCN6CCOCC6)o5)ccc34)cc2)nc1 [GW567145] | 0
26 | CNC(=O)c1ccccc1Nc1nc(Nc2ccc(N3CCOCC3)cc2)ncc1Cl.Cl [GSK1576028] | 92
27 | Cl.Cl.NCC(NC(=O)c1cc(-c2ccccc2)c(-c2ccnc3[nH]ccc23)s1)c1ccccc1 (stereo not shown) [GSK1321561] | 0
28 | Fc1ccc(-c2ncn(C3CCNCC3)c2-c2ccnc(Oc3ccc(-c4ccccc4)cc3)n2)cc1 [SB-245391] | 0
29 | Cn1cc(-c2ccc3c(c2)CCN3C(=O)Cc2cccc(F)c2)c2c(N)ncnc21 [GSK2603358] | 0
30 | COc1cc(Nc2nccc(N3CCC(NC(=O)c4cc5ccccc5s4)C3)n2)cc(OC)c1OC (stereo not shown) [GSK1379760] | 0
31 | CC(=O)N1CCN(c2ccc(Nc3nccc(-c4sc(C(C)C)nc4-c4cccc(NS(=O)(=O)c5cccc(Cl)c5)c4)n3)cn2)CC1 [GSK1660437] | 0
32 | COc1cc(Nc2ncc3c(C)nc(-c4cc5ccccc5[nH]4)n3n2)cc(OC)c1OC [GW869516] | 42
33 | CN1CCN(Cc2cccc(-c3ccc4c(Nc5ccc(Oc6ccccc6)cc5)ccnc4c3)c2)CC1 [GW578342] | 0
34 | Nc1ncc(-c2ccc3nccc(-c4ccncc4)c3c2)cc1S(=O)(=O)N1CCOCC1 [GSK1627798] | 0
35 | CN(C)S(=O)(=O)c1cc(-c2ccc3nccc(-c4cccc(S(N)(=O)=O)c4)c3c2)cnc1N [GSK1669921] | 0
36 | CCn1c(-c2nonc2N)nc2c(C#CC(C)(C)O)ncc(OCCCCN)c21.O=C(O)C(F)(F)F.O=C(O)C(F)(F)F [GSK507274] | 6
37 | Cc1ccc(C)c(NC(=O)NC2CCN(c3ccnc(Nc4ccc(F)cc4)n3)C2)c1 (stereo not shown) [GSK1379720] | 0
